Reference: PubChem BioAssay AID1159580 (chemical genetic matrix, 2015)
Screen size: about 5,500 compounds; about 2,000 (36%) were called active. Not shown: some 18% with an inconclusive outcome. No stated cut-off is given here; in the data, active means normalized growth mostly below about 0.91 (no sharp cut-off); inconclusive means no clear call, values can overlap the other calls; inactive means mostly above about 0.92. The list shows a part of the results.

Assay: chemical genetic growth profiling, strain panel (AID 1159580);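 further: tested at 20 µM; growth read once vehicle control cultures reached saturation at 30 °C; 1 = growth at the plate median or of vehicle wells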
Conditions: growth OD

Measured: normalized growth

CNC(C)(C)Cc1ccccc1
inactive: S. cerevisiae deletion strains, locus YJR043C, strain POL32, stronger effect = lower value 0.977 | S. cerevisiae deletion strains, locus YJR066W, strain TOR1, stronger effect = lower value 1.01 | S. cerevisiae deletion strains, locus YKL009W, strain mrt4, stronger effect = lower value 0.988 | S. cerevisiae deletion strains, locus YKL068W, stronger effect = lower value 1 | S. cerevisiae deletion strains, locus YKL085W, strain MDH1 (second series), stronger effect = lower value 1.01 | S. cerevisiae deletion strains, locus YKL085W, strain MDH1, stronger effect = lower value 1.01 | S. cerevisiae deletion strains, locus YKL160W, strain elf1, stronger effect = lower value 1.01 | S. cerevisiae deletion strains, locus YKL190W, strain CNB1, stronger effect = lower value 1.01 | S. cerevisiae deletion strains, locus YKR001C, strain vps1, stronger effect = lower value 0.991 | S. cerevisiae deletion strains, locus YKR026C, strain gcn3, stronger effect = lower value 1.02 | S. cerevisiae deletion strains, locus YKR091W, strain srl3, stronger effect = lower value 1 | S. cerevisiae deletion strains, locus YLL001W, strain dnm1, stronger effect = lower value 1.01 | S. cerevisiae deletion strains, locus YLL026W, stronger effect = lower value 1.02 | S. cerevisiae deletion strains, locus YLL041C, strain sdh2, stronger effect = lower value 1.02 | S. cerevisiae deletion strains, locus YLR027C, strain aat2, stronger effect = lower value 1.02 | S. cerevisiae deletion strains, locus YLR039C, strain RIC1, stronger effect = lower value 1.04 | S. cerevisiae deletion strains, locus YLR058C, strain SHM2, stronger effect = lower value 1.01 | S. cerevisiae deletion strains, locus YLR102C, strain apc9, stronger effect = lower value 1.01 | S. cerevisiae deletion strains, locus YLR113W, strain HOG1, stronger effect = lower value 1.06 | S. cerevisiae deletion strains, locus YLR221C, strain rsa3, stronger effect = lower value 1.02 | S. cerevisiae deletion strains, locus YLR258W, strain gsy2, stronger effect = lower value 1.02 | S. cerevisiae deletion strains, locus YLR262C, strain YPT6 (second series), stronger effect = lower value 1 | S. cerevisiae deletion strains, locus YLR262C, strain YPT6, stronger effect = lower value 1.02 | S. cerevisiae deletion strains, locus YLR268W, strain sec22, stronger effect = lower value 1 | S. cerevisiae deletion strains, locus YLR320W, strain mms22, stronger effect = lower value 1.04 | S. cerevisiae deletion strains, locus YLR330W, strain CHS5, stronger effect = lower value 1.01 | S. cerevisiae deletion strains, locus YLR342W, strain FKS1 (second series), stronger effect = lower value 1.08 | S. cerevisiae deletion strains, locus YLR342W, strain FKS1, stronger effect = lower value 1.02 | S. cerevisiae deletion strains, locus YLR357W, strain rsc2, stronger effect = lower value 0.988 | S. cerevisiae deletion strains, locus YLR370C, strain arc18, stronger effect = lower value 1.01 | S. cerevisiae deletion strains, locus YLR371W, strain rom2, stronger effect = lower value 1.01 | S. cerevisiae deletion strains, locus YLR384C, strain iki3, stronger effect = lower value 1.01 | S. cerevisiae deletion strains, locus YLR418C, strain cdc73, stronger effect = lower value 1.01 | S. cerevisiae deletion strains, locus YML016C, strain PPZ1, stronger effect = lower value 1.01 | S. cerevisiae deletion strains, locus YML032C, strain rad52, stronger effect = lower value 0.985 | S. cerevisiae deletion strains, locus YML120C, strain ndi1, stronger effect = lower value 1.02 | S. cerevisiae deletion strains, locus YML124C, strain tub3, stronger effect = lower value 1.01 | S. cerevisiae deletion strains, locus YMR058W, strain fet3, stronger effect = lower value 1 | S. cerevisiae deletion strains, locus YMR078C, strain ctf18, stronger effect = lower value 0.999 | S. cerevisiae deletion strains, locus YMR125W, strain sto1, stronger effect = lower value 1.02 | S. cerevisiae deletion strains, locus YMR129W, stronger effect = lower value 1.01 | S. cerevisiae deletion strains, locus YMR205C, strain PFK2, stronger effect = lower value 1.03 | S. cerevisiae deletion strains, locus YMR223W, strain ubp8, stronger effect = lower value 1.02 | S. cerevisiae deletion strains, locus YMR231W, strain pep5, stronger effect = lower value 1.02 | S. cerevisiae deletion strains, locus YMR307W, strain GAS1, stronger effect = lower value 1.02 | S. cerevisiae deletion strains, locus YNL067W, strain RPL9B, stronger effect = lower value 0.988 | S. cerevisiae deletion strains, locus YNL071W, strain lat1, stronger effect = lower value 1.01 | S. cerevisiae deletion strains, locus YNL128W, strain TEP1, stronger effect = lower value 1.03 | S. cerevisiae deletion strains, locus YNL183C, strain NPR1, stronger effect = lower value 1 | S. cerevisiae deletion strains, locus YNL209W, strain ssb2, stronger effect = lower value 1.02 | S. cerevisiae deletion strains, locus YNL233W, strain BNI4, stronger effect = lower value 0.995 | S. cerevisiae deletion strains, locus YNL248C, strain rpa49, stronger effect = lower value 1.01 | S. cerevisiae deletion strains, locus YNL250W, strain rad50, stronger effect = lower value 1.02 | S. cerevisiae deletion strains, locus YNL271C, strain bni1, stronger effect = lower value 0.997 | S. cerevisiae deletion strains, locus YNL298W, strain CLA4, stronger effect = lower value 1 | S. cerevisiae deletion strains, locus YNL307C, strain MCK1, stronger effect = lower value 1.01 | S. cerevisiae deletion strains, locus YNL322C, strain KRE1 (second series), stronger effect = lower value 1.02 | S. cerevisiae deletion strains, locus YNL322C, strain KRE1, stronger effect = lower value 1 | S. cerevisiae deletion strains, locus YNR049C, strain mso1, stronger effect = lower value 1.01 | S. cerevisiae deletion strains, locus YNR052C, strain pop2, stronger effect = lower value 1 | S. cerevisiae deletion strains, locus YOL006C, strain TOP1, stronger effect = lower value 0.958 | S. cerevisiae deletion strains, locus YOL012C, strain htz1 1.02 | S. cerevisiae deletion strains, locus YOL147C, strain pex11, stronger effect = lower value 1.01 | S. cerevisiae deletion strains, locus YOR001W, strain rrp6, stronger effect = lower value 1.03 | S. cerevisiae deletion strains, locus YOR061W, strain CKA2, stronger effect = lower value 1.01 | S. cerevisiae deletion strains, locus YOR069W, strain VPS5, stronger effect = lower value 1.01 | S. cerevisiae deletion strains, locus YOR070C, strain gyp1, stronger effect = lower value 1.01 | S. cerevisiae deletion strains, locus YOR080W, strain dia2, stronger effect = lower value 1.02 | S. cerevisiae deletion strains, locus YOR083W, strain WHI5, stronger effect = lower value 1.02 | S. cerevisiae deletion strains, locus YOR106W, strain vam3, stronger effect = lower value 1.03 | S. cerevisiae deletion strains, locus YOR136W, strain idh2, stronger effect = lower value 0.994 | S. cerevisiae deletion strains, locus YOR144C, strain elg1, stronger effect = lower value 0.995 | S. cerevisiae deletion strains, locus YOR184W, strain ser1, stronger effect = lower value 0.998 | S. cerevisiae deletion strains, locus YOR231W, strain MKK1, stronger effect = lower value 1.03 | S. cerevisiae deletion strains, locus YOR265W, strain rbl2, stronger effect = lower value 1.01 | S. cerevisiae deletion strains, locus YOR270C, strain vph1, stronger effect = lower value 1.04 | S. cerevisiae deletion strains, locus YOR290C, strain snf2, stronger effect = lower value 1.01 | S. cerevisiae deletion strains, locus YOR316C, strain cot1, stronger effect = lower value 1.01 | S. cerevisiae deletion strains, locus YPL051W, strain arl3, stronger effect = lower value 1.02 | S. cerevisiae deletion strains, locus YPL078C, strain atp4, stronger effect = lower value 1.01 | S. cerevisiae deletion strains, locus YPL106C, strain sse1, stronger effect = lower value 1.05 | S. cerevisiae deletion strains, locus YPL240C, strain hsp82, stronger effect = lower value 1.01 | S. cerevisiae deletion strains, locus YPL241C, strain CIN2, stronger effect = lower value 1.01 | S. cerevisiae deletion strains, locus YPL256C, strain CLN2, stronger effect = lower value 1.02 | S. cerevisiae deletion strains, locus YPR119W, strain clb2, stronger effect = lower value 1.01 | S. cerevisiae deletion strains, locus YPR141C, strain kar3, stronger effect = lower value 0.998 | S. cerevisiae deletion strains, locus YPR163C, strain tif3, stronger effect = lower value 0.999 | S. cerevisiae deletion strains, locus YPR167C, strain met16, stronger effect = lower value 1 | S. cerevisiae deletion strains, strain wtn01, stronger effect = lower value 0.999 | S. cerevisiae strains, strain wild type, stronger effect = lower value 1.01
